# Results as given in PubChem BioAssay (NCATS).
# Results filed as inconclusive are left out. A number with no mark means an inactive call. Calls of active or inactive are those of the source. Calls follow the shape of the dose curve; as a rule, active = well fitted activation curve with a large enough effect; inconclusive = small, poorly fitted or top-dose-only effect, or effect the other way; inactive = flat fitted curve, though single readings scatter.
# Test: qHTS Assay for Identification of Small Molecule Agonists for Thrombopoietin (TPO) Signaling Pathway (AID 917)
# Settings: TPO signaling pathway reporter cells, agonist qHTS; series mostly up to 38.5 µM; activity, positive = activation: at the top concentration
# Method: NIH Molecular Libraries Screening Centers Network [MLSCN]
# NIH Chemical Genomics Center [NCGC]
# The thrombopoietin (TPO) signaling pathway was assayed in murine Ba/F3 cells stably transfected with the human TPO receptor and a luciferase reporter gene controlled by the Glycoprotein IIb promoter (provided by Axxam). BaF3 cells are an IL-3-dependent pro B cell line that upon TPO stimulation, undergo cell division and induce the megakaryocyte marker, Glycoprotein IIb. The assay was screened at the EC50 of TPO (26 pM) to identify activators of the pathway.
# NCGC Assay Protocol Summary:
# Cells were maintained at 37 C and 5% CO2in RPMI with 10% fetal bovine serum, 0.5 ng/mL murine IL-3, 100U/ml penicillin and 100 ug/ml streptomycin. Prior to plating, cells were incubated overnight in medium without IL-3. Cells were plated at 250 cells/5uL/well into white solid 1536-well plates, 23 nL of compounds were delivered by a pin tool, and 1 uL of TPO (26 pM final concentration in IL-3 deficient medium) was added. Following 24 hrs of incubation at 37 C and 5% CO2, 4 uL of Steadylite detector mix (PerkinElmer) was added, the plates incubated at room temperature for 10 min and luminescence was measured for 10 s and 2X binning by a ViewLux detector (Perkin Elmer).
# % is scaled to controls: 0 for no effect and ±100 for the full control effect.
Compound,"activity, positive = activation",outcome
C[C@]12CC[C@H](O)C[C@@H]1CC[C@H]1[C@H]2CC[C@]2(C)[C@H](C(=O)CO)CC[C@@H]12,-16.5% [at 38.5 µM],–
C[C@@H]1O[C@H]1P(=O)(O)O,-18.6%,–
C[C@@H]1Cc2cc3c(cc2C(c2ccc(N)cc2)=NN1)OCO3,-17.1%,–
NC(=O)CN1C[C@@H](O)CC1=O,-12.7% [at 38.5 µM],–
C#CCN[C@@H](C)Cc1ccccc1,2.35% [at 38.5 µM],–
C[Se]C[C@@H](N)C(=O)O,-5.03%,–
CC(C)N[C@@H](C)Cc1ccc(I)cc1,-18.4% [at 38.5 µM],–
CCCN1CC[C@@H]2c3cc(O)ccc3CC[C@H]21,-12.2%,–
CN1C[C@@H](CS(=O)(=O)N(C)C)C[C@H]2c3cccc4c3c(cn4C)C[C@@H]21,-17.5%,–
C[N+]1(C)CCc2cc3c(cc2[C@@H]1[C@@H]1OC(=O)c2c1ccc1c2OCO1)OCO3,-11.1%,–
COc1ccc2c(c1O)-c1cccc3c1[C@H](C2)N(C)CC3,-10.6% [at 38.5 µM],–
Nc1ncnc2c1ncn2[C@@H]1O[C@@H](COP(=O)(O)CP(=O)(O)OP(=O)(O)O)[C@H](O)[C@@H]1O,-12.6%,–
C[C@@]12CC[C@H]3[C@@H](CC=C4C[C@H](OS(=O)(=O)O)CC[C@]43C)[C@H]1CCC2=O,-12.4% [at 38.5 µM],–
COC(=O)[C@H](N)CCCN=C(N)N[N+](=O)[O-],-21.5%,–
Oc1ccc2c3c1O[C@@H]1c4[nH]c5c(c4C[C@@]4(O)[C@@H](C2)N(CC2CC2)CC[C@]314)C[C@]1(O)[C@@H]2Cc3ccc(O)c4c3[C@@]1(CCN2CC1CC1)[C@H]5O4,1.19%,–
C[C@]12CC[C@H](O)CC1=CC[C@@H]1[C@H]2CC[C@]2(C)C(=O)CC[C@H]12,-21.3% [at 38.5 µM],–
N[C@H](CCl)C(=O)O,1.65%,–

Compound,"activity, positive = activation",outcome
COc1ccc2c(c1)[C@]13CCCC[C@@H]1[C@H](C2)NCC3,3.82% [at 38.5 µM],–
NC[C@H](O)c1cc(O)c(O)cc1F,-24.1%,–
COc1cc([C@@H](O)CN)ccc1O,-25%,–
C[C@@]12CC[C@H]3[C@@H](CC[C@@H]4C[C@H](O)CC[C@]43C)[C@H]1CC[C@H]2O,16.6% [at 38.5 µM],–
N[C@H](Cn1ccc(=O)[nH]c1=O)C(=O)O,2.78%,–
CCN(CC)c1ncnc2c1ncn2[C@@H]1O[C@@H](COP(=O)(O)OP(=O)(O)C(Br)(Br)P(=O)(O)O)[C@H](O)[C@@H]1O,-9.95%,–
O=C(O)[C@H]1CCN1,-16.3%,–
CCNC(=O)[C@@H]1O[C@@H](n2cnc3c(N)ncnc32)[C@@H](O)[C@H]1O,-28.9%,–
COc1cc(C[C@H](C)N)c(OC)cc1I,–,inactive
C[N+]1(C)C2CC(OC(=O)C(CO)c3ccccc3)CC1[C@@H]1O[C@H]21 (stereo partly drawn),–,inactive
C=CCN1CC[C@]23c4c5ccc(O)c4O[C@@H]2/C(=N/NC(=O)c2ccccc2)CC[C@@]3(O)[C@H]1C5,7.4% [at 38.5 µM],–
COc1ccc2c3c1O[C@@H]1C(=O)CC[C@@]4(O)[C@@H](C2)N(CC2CC2)CC[C@]314,-15% [at 38.5 µM],–
CC(=O)OCC1=C(C(=O)[O-])N2C(=O)[C@@H](NC(=O)CCC[C@@H](N)C(=O)[O-])[C@@H]2SC1.[Zn+2],21%,–
C[C@@H](Cc1ccc(O)cc1)NC[C@@H](O)c1cc(O)cc(O)c1,21.5% [at 38.5 µM],–
CO[C@@H]1CC=C2CCN3CCC4=C(CC(=O)OC4)[C@]23C1,-11.7%,–
CC(C)C[C@H](NP(=O)(O)O[C@@H]1O[C@@H](C)[C@@H](O)[C@@H](O)[C@H]1O)C(=O)N[C@@H](Cc1c[nH]c2ccccc12)C(=O)O,10.6%,–
